Source: PubChem (several laboratories)
An excerpt weighted towards active compounds, which were near 5% of everything screened.
SENP6 block: inhibitors of human SENP6 protease; Recombinant SENP6 catalytic domain, aminoluciferin luminescence; inhibition, % at 10 µM; 330,000 tested, 1.8% active; AID 2599;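 active means inhibition above about 50% at the single tested dose, limit read from the data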;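 further: plate controls were DMSO wells with enzyme for no effect and DMSO wells lacking enzyme for full effect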
Target sequence (Q9GZR1 628-1112 limits assumed): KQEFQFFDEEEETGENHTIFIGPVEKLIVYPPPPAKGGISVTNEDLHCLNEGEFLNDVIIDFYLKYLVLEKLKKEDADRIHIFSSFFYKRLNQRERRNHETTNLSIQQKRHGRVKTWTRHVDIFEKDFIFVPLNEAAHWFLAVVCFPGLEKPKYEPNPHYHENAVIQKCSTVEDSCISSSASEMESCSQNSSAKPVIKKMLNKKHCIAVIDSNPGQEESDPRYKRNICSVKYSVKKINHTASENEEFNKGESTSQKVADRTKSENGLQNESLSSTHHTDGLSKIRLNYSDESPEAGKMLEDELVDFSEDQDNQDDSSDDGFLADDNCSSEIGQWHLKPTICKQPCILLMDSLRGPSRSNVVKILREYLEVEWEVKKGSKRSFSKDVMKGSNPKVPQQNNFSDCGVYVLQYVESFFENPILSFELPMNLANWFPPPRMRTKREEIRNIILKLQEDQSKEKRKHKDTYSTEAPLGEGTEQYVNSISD
AHR act: activates the human aryl hydrocarbon receptor; 320,000 tested, 2.5% active; activation, % at 5 µM; AHR-responsive luciferase reporter cells, luminescence; AID 2796; in the data active means activation above about 47%;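 further: 0% = vehicle wells and 100% = reference agonist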
SENP7 block: blocks the human protease SENP7. Q9BQF6. recombinant SENP7, Z-RLRGG-aminoluciferin luminescence, 40 min. inhibition, % at 5 µM. 330,000 tested, 1.5% active. AID 434973;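 active means inhibition above about 50% at the single test dose, limit read from the data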;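 further: plate controls were DMSO with enzyme for no effect and no enzyme buffer wells for full effect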
SENP8 block-1: inhibitors of human SENP8 protease. Q96LD8. inhibition, % at 10 µM. purified SENP8, Z-RLRGG-aminoluciferin cleavage, luminescence. 330,000 tested, 1.2% active; in the data active means inhibition above about 50%
EBI2 antag: blocks human EBI2 receptor beta-arrestin signaling | 360,000 tested, 0.81% active | inhibition, % at 5 µM | EBI2 beta-arrestin recruitment, luminescence, 7a,25-OHC stimulated | P32249; in the data active means inhibition above about 38%;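 further: enzyme fragment complementation signal reports receptor beta-arrestin coupling in cells; 0% = agonist plus DMSO wells and 100% = wells without agonist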
SENP8 block-2: SENP8 (human) protease inhibition | recombinant SENP8, Nedd8 substrate fluorescence | inhibition, % at 20 µM | 360,000 tested, 0.64% active; in the data active means inhibition mostly above about 40%, no sharp cut-off; inactive means mostly below about 27%
* = called active by the depositor.

Results for COc1ccc(N/N=C(\C=N\O)C(=O)c2ccc(OC)cc2)cc1 ?
SENP6 block: -26; AHR act: 48*; SENP7 block: 5; SENP8 block-1: -3; EBI2 antag: -5; SENP8 block-2: 44*

Results for Cn1ncc2c(=S)[nH]c(=S)[nH]c21 ?
EBI2 antag: 26; SENP8 block-2: 17

What do the screens show for `COC(=O)/C(C#N)=C\c1c(OC)[nH]c2ccccc12`?
SENP6 block: -23; AHR act: 5; SENP7 block: 2; SENP8 block-1: 6; EBI2 antag: 0; SENP8 block-2: 17

How did N#CC1=C(N)NC(SCC(=O)Nc2ccccc2)=C(C#N)C12CCCC2 do in these assays?
SENP6 block: -22; AHR act: 71*; SENP7 block: -3; SENP8 block-1: -4; EBI2 antag: 7; SENP8 block-2: -57

How did Cc1ccc(S(=O)(=O)NCc2ccccc2)cc1C(=O)N(C)CC(=O)Nc1c(Cl)cccc1Cl do in these assays?
SENP6 block: 12; AHR act: 1; SENP7 block: 1; SENP8 block-1: 7; EBI2 antag: 16; SENP8 block-2: -2

Results for CN(CCCn1ccc(N)nc1=O)Cc1ccco1 ?
EBI2 antag: -6; SENP8 block-2: 5

Results for N#Cc1c(SCC(=O)Nc2nncs2)sc2c(O)cc(=O)[nH]c12 ?
SENP6 block: -5; AHR act: 50*; SENP7 block: 0; SENP8 block-1: 1; EBI2 antag: 7; SENP8 block-2: -11

Results for COc1ccc(S(=O)(=O)c2c(N)n(Cc3ccco3)c3nc4ccccc4nc23)cc1 ?
SENP6 block: -17; AHR act: 12; SENP7 block: -5; SENP8 block-1: -4; EBI2 antag: -9; SENP8 block-2: -489

Results for Cc1ccc(C)c(S(=O)(=O)N/N=C/c2ccc(F)cc2)c1 ?
SENP6 block: 1; AHR act: 74*; SENP7 block: 9; SENP8 block-1: 1; EBI2 antag: -1; SENP8 block-2: 12

What do the screens show for `CCNc1nc(NCC)n2c(SCC(=O)Nc3ccc(CC)cc3)nnc2n1`?
SENP6 block: -26; AHR act: 50*; SENP7 block: 7; SENP8 block-1: 0; EBI2 antag: 3; SENP8 block-2: 12

What do the screens show for `CCC(=O)Nc1ccc(NC(=S)NC(=O)c2oc3ccccc3c2C)cc1`?
SENP6 block: -4; AHR act: 34; SENP7 block: 0; SENP8 block-1: 3; EBI2 antag: 1; SENP8 block-2: 31

What do the screens show for `CC1(C(=O)NS(=O)(=O)c2ccccc2Cl)CCN1C(=O)C/C=C/c1ccccc1` (stereo unspecified)?
EBI2 antag: 6; SENP8 block-2: 10

Results for C=CCN1C(=O)/C(=C/c2ccsc2)SC1=S ?
SENP6 block: -9; AHR act: 0; SENP7 block: -8; SENP8 block-1: -15; EBI2 antag: 14; SENP8 block-2: 46*

How did CSC[C@H]1CN(c2ccc(Br)cc2)C(=O)[C@@H]1CC(=O)Nc1ccc(Br)cc1 do in these assays?
EBI2 antag: -1; SENP8 block-2: 4

What do the screens show for `Nc1ccccc1SSc1ccccc1N`?
SENP6 block: 15; AHR act: 19; SENP7 block: 4; SENP8 block-1: -2; EBI2 antag: 27; SENP8 block-2: 25

How did Cc1cccc(NCCNc2cccc(C)c2)c1 do in these assays?
SENP6 block: 1; AHR act: -4; SENP7 block: -10; SENP8 block-1: -10; EBI2 antag: 4; SENP8 block-2: 19

Results for Clc1ccccc1-c1nnc2sc(-c3ccc4c(c3)OCO4)nn12 ?
SENP6 block: 19; AHR act: 56*; SENP7 block: 8; SENP8 block-1: 2; EBI2 antag: 13; SENP8 block-2: -294

What do the screens show for `COc1ccccc1NS(=O)(=O)c1cc([N+](=O)[O-])ccc1N/N=C/c1c[nH]c2ccccc12`?
SENP6 block: 24; AHR act: 16; SENP7 block: -5; SENP8 block-1: 3; EBI2 antag: 54*; SENP8 block-2: 21

Results for O=C(O)COc1ccccc1/C=N/NC(=O)c1cc(-c2ccc(Cl)cc2)nc2ccccc12 ?
SENP6 block: -14; AHR act: 64*; SENP7 block: -5; SENP8 block-1: 0; EBI2 antag: -7; SENP8 block-2: -22
